Paper PMC5540273 (PLoS ONE, 2017)

What was measured:
TIE2 = tested on: T1, TIE2
T1 construct: gene TEK

TRKA = tested on: T2, TRKA
T2 construct: gene NTRK1

TRKC = tested on: T3, TRKC
T3 construct: gene NTRK3

[1] = tested on: TYK2(JH1domain-catalytic)
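Also: kd values determined as follow-up on hits from a single-replicate KINOMEscan panel screen.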

O=C(Nc1ccccc1)Nc1cccc(Oc2ccc3nccn3n2)c1
Kd (TIE2): > 10000 nM

NC(=O)c1nnc2ccccc2c1N
Kd (TIE2): > 10000 nM

Cc1ccccc1-n1cnc2c(N)ncnc21 [SKF-97510]
Kd (TLK1): > 10000 nM

Cc1ccc(-c2cc(-c3c[nH]nc3-c3ccccn3)ccn2)cc1 [GW684088]
Kd (TNIK): 160 nM

COc1ccc(Nc2nccc(-c3cccc(NC(=O)c4cc5cc(F)ccc5[nH]4)c3)n2)cc1 [GSK1229782]
Kd (TNIK): 820 nM

Cc1ccc(C(=O)Nc2ccc(Nc3ccnc4cc(-c5ccccn5)ccc34)cc2O)cc1.Cl [GW440146]
Kd (TNK2): 120 nM

Cc1cc(-c2ccc3c(c2)CC[C@@H](N[C@@H](C)c2ccccc2)C3)cnc1N.Cl [GW412617]
Kd (TRKA): 2500 nM

COc1cccc(NC(=O)NC2CCN(c3ccnc(Nc4ccc(F)cc4)n3)C2)c1 (centres unmarked) [GSK1379721]
Kd (TRKC): 310 nM

Cn1ccc2ncnc(Oc3ccc(Nc4nc5ccccc5[nH]4)cc3)c21
Kd (TRPM6): > 10000 nM

CS(=O)(=O)c1ccc(-c2nc3n(c2-c2ccncc2)CCC3)cc1 [SKF-105942]
Kd (TSSK1B): > 10000 nM

CCCc1ccc(S(=O)(=O)NC2CCN(c3ccnc(Nc4ccc(F)cc4)n3)C2)cc1 (centres unmarked) [GSK1379715]
Kd (TSSK1B): > 10000 nM

Cc1cccc(-c2cc(Nc3ccncc3)c3ccccc3n2)n1 [GSK223675]
Kd (TXK): > 10000 nM

Cl.Oc1ccc(-c2nc(-c3ccccc3)[nH]c2-c2ccncc2)cc1 [SB-428218]
Kd [1]: > 10000 nM

Cc1csc(-c2nc(Nc3ccncc3)c3ccccc3n2)n1 [GW869640]
Kd [1]: > 10000 nM
